# Measured values as given in the supplement of paper PMC11577813, “Eurasian spruce bark beetle detects lanierone using a highly expressed specialist odorant receptor, present in several functional sensillum types” (BMC Biology, 2024).
# ± gives the standard deviation of the averaged measurements.
# Tested on: ipsdienol A-neuron OSN class
# Assay: net action potential response of A-neuron (blank-subtracted) (spikes/s (Hz)); higher = stronger excitation
# Details: 10 µg on filter paper; neuron: A neuron (large spike amplitude)
# Description: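 Single sensillum recordings from antennal olfactory sensilla of live adult Ips typographus. Each compound was 10 µg in paraffin oil on filter paper, delivered as a 0.5 s puff. Net response = spikes in the first 0.5 s of response minus the 0.5 s pre-stimulus count, doubled to give Hz, with blank response subtracted. Values are for the large-spike A-neuron class of each of seven sensillum types that co-house the lanierone B-neuron; N = 1-4 sensilla, averaged.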
row,Compound,net action potential response
1,Cc1ccccc1 [Toluene],-1.33 ± 5
2,O=Cc1ccccc1 [Benzaldehyde],2 ± 4
3,C=CCc1ccc(OC)cc1 [Estragole],2.67 ± 1.1
